In the library only some 3.4% were active in any assay of this set; here they are far more common.
NR2F2 inh = inhibitors of human COUP-TFII (NR2F2); AID 686940; 370,000 compounds, 0.7% hits; inhibition, % at 8.6 µM; P24468; HEK293T NGFI-A luciferase reporter, luminescence;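 active = inhibition above a per-plate cutoff, mean inhibition of test wells between control levels plus 3 SD, cut at about 38% in these data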;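 note: cells cotransfected with COUP-TFII expression vector driving the NGFI-A reporter; 0% = median of COUP-TF2 test wells and 100% = reporter-only cells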
SMARCA2 act = SMARCA2 function activation, primary screen; MG213 cells, MMTV-luciferase reporter, dexamethasone, overnight; activation, % at 9.1 µM; 370,000 compounds, 1% hits; AID 652017; in the data active = activation above about 7.8%;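 note: 0% = vehicle wells and 100% = reference activator wells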
Gli-Sufu antag = antagonists of Gli-Sufu signaling; Sufu-KO-LIGHT fibroblasts, Gli luciferase reporter luminescence; inhibition, % at 5 µM; 340,000 compounds, 0.74% hits;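 active = inhibition above about 55%, limit read from the data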;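 note: 0% = DMSO-treated cells and 100% = wells with medium but no cells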
FXN GAA850 act = increases GAA850 frataxin promoter reporter activity; HEK293 lucGAA850 FXN promoter luciferase reporter, 24 h; percent of 10 µM SAHA response; activation, % at 6 µM; 360,000 compounds, 0.56% hits; AID 540364;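 active = activation above the average of all compounds screened plus 3 SD, cutoff fixed separately per campaign, cut at about 7.5% in these data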;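 note: 0% = DMSO wells and 100% = 10 µM SAHA wells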
H9c2 protect = protects H9c2 cardiomyocytes from peroxide injury. H2O2 injury protection, ATPLite, 2 h. protection from H2O2 cell death, % at 20 µM. 360,000 compounds, 0.63% hits. AID 588492;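 active = compounds giving at least 50% protection of heart cells from peroxide-induced death in the single-dose screen, raw or plate-pattern-corrected value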;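 note: 0% = DMSO wells with peroxide and 100% = DMSO wells without peroxide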
GalR3 antag = human GalR3 antagonism; HEK293 GalR3-CNG cAMP membrane potential fluorescence; galR3 body fused to GalR1 C-terminus; inhibition, % at 3 µM; 360,000 compounds, 0.44% hits; AID 651719;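 active = inhibition above the screen-wide average plus 3 SD, cut at about 13% in these data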;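 note: forskolin and galanin both at EC90 stimulate the cells; cAMP rise reported by CNG channel membrane potential dye signal; 0% = forskolin plus galanin with DMSO and 100% = forskolin alone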
Target sequence (O60755 1-299 limits assumed): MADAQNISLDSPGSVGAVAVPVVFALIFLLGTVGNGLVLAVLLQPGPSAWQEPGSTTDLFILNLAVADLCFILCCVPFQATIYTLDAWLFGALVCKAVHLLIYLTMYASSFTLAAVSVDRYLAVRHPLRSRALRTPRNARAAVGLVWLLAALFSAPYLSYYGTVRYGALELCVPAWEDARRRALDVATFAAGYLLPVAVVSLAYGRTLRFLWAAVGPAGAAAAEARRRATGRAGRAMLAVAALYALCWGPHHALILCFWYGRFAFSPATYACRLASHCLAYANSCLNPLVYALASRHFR
Gal4-VP16 ctr = counter-screen for COUP-TFII antagonists: inhibitors of VP16. HEK293 Gal4-VP16 luciferase reporter, luminescence. inhibition, % at 8.5 µM. 2,500 compounds, 25% hits. shares compounds with NR2F2 inh; in the data active = inhibition above about 13%
COUP-TFII conf = confirmation of human COUP-TFII (NR2F2) inhibitors; shares compounds with NR2F2 inh; HEK293 NGFI-A luciferase reporter, luminescence; inhibition, % at 8.5 µM; 2,500 compounds, 45% hits; AID 687008;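 active = mean inhibition over three repeats above a set limit taken from the earlier primary screen, cut at about 38% in these data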;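 note: 100% = cells given the luciferase reporter alone without the COUP-TF2 vector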
* marks the source's active call; other numbers are inactive results; / = no result shown; ! = a repeat was not active.

SMILES	NR2F2 inh	SMARCA2 act	Gli-Sufu antag	FXN GAA850 act	H9c2 protect	GalR3 antag	Gal4-VP16 ctr	COUP-TFII conf
COC(=O)[C@]12C[C@H](CC(=O)NCC3CCCCC3)C(=O)N(Cc3cccc4ccccc34)C1=C[C@H](COCc1ccccc1)O[C@@H]2C	4	-2	/	/	/	/	/	/
CCN(CC)C(=O)CNC(=O)c1nn(-c2ccc(OC)c(Cl)c2)c(=O)c2ccccc12	-1	-2	6	3	3	-9	/	/
Cc1n[nH]c(C)c1S(=O)(=O)NCCc1ccccc1	-4	-3	/	/	/	/	/	/
Cc1cc(C(=O)COC(=O)C2=COCCO2)c(C)n1-c1ccccc1	65*	-7	-4	-12	-17	-5	16*	74*
CC(=O)/C(N=Nc1ccc2c(c1)OCCO2)=C(\C)O	68*	-7	6	-13	0	-7	-122	-36
O=c1[nH]c2cc(Br)c(Br)nc2[nH]1	14	2	/	/	/	/	/	/
Cc1ccc(-n2nc3c(=O)n(C(C)C(=O)NCc4ccccc4Cl)nc(C)c3c2C)cc1 (centres undefined)	47*	-4	-2	-2	-4	-4	5	39*
Nc1ncnc2c1ncn2[C@@H]1O[C@H](C(=O)N[C@H](CO)Cc2ccc(O)cc2)[C@@H](O)[C@H]1O	-11	4	/	/	0	-5	/	/
Cc1csc(NC(=O)c2ccc(COc3cccc(F)c3)o2)n1	-41	1	/	/	/	/	/	/
C=CCn1c(C)cc(C(=O)COc2ccc(C)nc2[N+](=O)[O-])c1C	40*	-8	24	-9	-14	-5	-11	16
CN(CCO)c1ccc2c(c1)Oc1ccccc1CN(Cc1cn(Cc3cccc(C(F)(F)F)c3)nn1)S2(=O)=O	-2	0	/	/	/	/	/	/
CC(=O)c1ccc(N2CCN(C(=O)/C=C/c3ccc(S(=O)(=O)NCc4ccco4)cc3)CC2)cc1	54*	-7	25	-2	12	-2	-1	28
C=CCN1[C@H](C#N)[C@@H](c2ccccc2)[C@H]1CO	-12	-3	/	/	/	/	/	/
CNC(=O)c1cc(Oc2ccc(NC(=O)Nc3ccc(Cl)c(C(F)(F)F)c3)cc2)ccn1	72*	-7	-2	-9	-34	-8	15*	48*
Oc1ccc(/C=C/c2ccc3cccc(O)c3n2)cc1Br	-21	3	16	-3	0	-6	/	/
Cc1nc(NCc2ccccn2)c2ccccc2n1	43*	-6	19	0	-17	0	0	22
COc1ccc(C(=O)c2ccccc2)c2c(O)ccc(C(=O)c3ccccc3)c12	43*	-2	22	-6	-22	-3	5	63*
Cc1ccc(NS(=O)(=O)c2ccc(C(=O)N3CCN(c4ncccn4)CC3)cc2)cc1	39*	-5	48	-2	-17	-6	-2	14
COc1cc(C=c2c3ccccc3n3c2cc(-c2ccccc2)[n+]3C)cc(OC)c1OC	38*	-7	14	-4	-18	-5	-1	7
COc1ccc(/C=C2/CSC/C(=C/c3ccc(OC)c(OC)c3)C2=O)cc1OC	73*	1	-6	-13	-8	3	57*	97*
CC1=CC(=O)C(C(C)C)=C/C1=N\OS(=O)(=O)c1ccccc1	82*	/	/	/	/	/	6	13
C=CCN1C(=O)[C@@H](CC(=O)NCC23CC4CC(CC(C4)C2)C3)[C@]2(C(=O)OCC)CCCCC/C=C/12	-7	-3	/	/	/	/	/	/
c1ccc(CNc2ncnc3scc(-c4cccs4)c23)nc1	60*	-6	20	-1	-14	-6	-1	31
COc1ccc(N2CCN(C(=O)CSc3nnc(-c4cccnc4)n3-c3ccccc3)CC2)cc1	7	1	-5	0	2	-1	/	/
O=C(COc1ccc(Cl)cc1)Nc1ccc(N2CCN(C(=O)c3ccco3)CC2)cc1	52*	-7	24	1	-11	-10	-1	35
SMILES	NR2F2 inh	SMARCA2 act	Gli-Sufu antag	FXN GAA850 act	H9c2 protect	GalR3 antag	Gal4-VP16 ctr	COUP-TFII conf
COc1ccc(CCNC(=O)C(=O)NCC2OCCN2S(=O)(=O)c2ccc(Cl)cc2)cc1OC (centres undefined)	42*	0	3	0	-3	/	3	17
COc1ccc2c(c1)c(C(C)=O)c(C)n2CCc1ccccc1	53*	-5	4	1	-19	-13	4	23
CCn1c(CCNC(=O)c2ccccc2Cl)n[nH]c1=S	-4	1	-3	0	2	-5	/	/
COc1ccc(/C=C/C(=O)Nc2ccccc2C(=O)O)cc1OC	60*	-5	19	-9	-20	-4	-17	35
C=CC(=O)N1C/C(=C/c2ccc(Cl)cc2)C(=O)/C(=C\c2ccc(Cl)cc2)C1	90*	-8	-5	-15	-16	-3	85*	102*
C(=Cc1nc2ccccc2o1)c1ccc2c(c1)OCO2	-24	5	/	1	-25	-7	/	/
O=C(Nc1nc(-c2ccccc2)cs1)c1ccc(S(=O)(=O)N2CCc3ccccc32)cc1	51*	-4	4	2	-21	-7	5	12
COc1ccccc1CN(C)C(=O)C1CCCN(c2nc3ccccc3o2)C1 (centres undefined)	11	1	/	/	/	/	/	/
Cc1cccc(S(=O)(=O)NC2CCCCCCC2)c1	3	1	12	0	-11	-4	/	/
O=[N+]([O-])c1nccn1CC(O)CCN1CCOCC1 (centres undefined)	-17	-7	/	/	/	-9	/	/
COCC1CCN(C(=O)c2cc(COc3cccc4cnccc34)on2)CC1	53*	-5	42	-1	-15	-8	-4	37
COc1ccc(C(=O)CC(=O)C(=O)Nc2ccccc2Cl)cc1	-19	1	6	2	21	-10	/	/
CN(C)c1ccc(C(=S)Nc2ccccc2)cc1	46*	-3	-2	-9	-12	-3	-89	22
O=C(Nc1nc(-c2ccc(S(=O)(=O)N3CCCCCC3)cc2)cs1)c1cccs1	55*	-2	24	-3	-3	-2	4	26
CCOC(=O)c1cnc(-c2ccccc2)nc1N	-56	0	-84	5	-8	-7	/	/
O=C(NCCO)C1(C(=O)C2CC2)CC(c2ccccc2C(F)(F)F)=NO1 (centres undefined)	6	-1	/	/	/	/	/	/

Source: PubChem (several laboratories)
